Laboratory results: the supplement of paper PMC6135742
Structures can show the parent of a compound that is named as a salt. ± gives the standard deviation of the averaged measurements. Over roughly 2,600 compounds, “MBP+ mature oligodendrocyte number relative to DMSO vehicle control” has its median near -0.34; the highest 2% begin near 13. The full list was thinned out, with the highest values kept by preference.

What follows are molecules tested on jimpy (Plp1 jimpy) mouse iPSC-derived oligodendrocyte progenitor cells (assay: MBP+ mature oligodendrocyte number relative to DMSO vehicle control (SDs above negative control mean); higher = more surviving jimpy oligodendrocytes (rescue)). Settings: 10 µM; 3 days.
Procedure: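 Primary phenotypic screen of >3,000 bioactive compounds (Selleck L1700 and Sigma LO1280 libraries) at a single dose of 10 µM. Compounds were added to jimpy (Plp1 mutant) mouse iPSC-derived OPCs at the start of thyroid hormone-induced oligodendrocyte differentiation, one well per compound in 384-well plates. After 3 days cells were stained for MBP, Sox10 and DAPI and imaged with an Operetta system. MBP+ oligodendrocyte number and total cell number were expressed as the number of SDs above the mean of the DMSO negative control on the same plate (n=16 control wells per plate). Hits were defined as >=4 SD for oligodendrocytes and >=2 SD for total cells.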
With `CN1c2ccccc2C(=O)N2CCc3c([nH]c4ccccc34)C21` (stereo in doubt) [Evodiamine] the “MBP+ mature oligodendrocyte number” value was -2.4. `Cc1ccc(NCCCc2ccccc2)c(N)c1` was tested, and the “MBP+ mature oligodendrocyte number” value was under -6.35. In the case of `CC(C)S(=O)(=O)N[C@H]1CCOC[C@@H]1c1ccc(-c2ccc(C#N)s2)cc1`, the “MBP+ mature oligodendrocyte number” value is reported as -3.15. For `CO[C@@H](C(=O)N1Cc2[nH]nc(NC(=O)c3ccc(N4CCN(C)CC4)cc3)c2C1)c1ccccc1`, the “MBP+ mature oligodendrocyte number” value was -6.61. `C[C@]12C[C@H](O)[C@H]3[C@@H](CCC4=CC(=O)CC[C@@]43C)[C@@H]1CC[C@@H]2C(=O)CO` [Corticosterone] was tested, and the “MBP+ mature oligodendrocyte number” value was 1.49. For `CC(=O)[C@H]1CC[C@H]2[C@@H]3C=CC4=CC(=O)CC[C@@]4(C)[C@@H]3CC[C@]12C` [Dydrogesterone], the “MBP+ mature oligodendrocyte number” value was 0.153. With `CC(=O)[C@H]1CC[C@H]2[C@@H]3CCC4=CC(=O)CC[C@]4(C)[C@H]3CC[C@]12C` [Progesterone] the “MBP+ mature oligodendrocyte number” value was 15.4 ± 7.2. With `O=C1NC(=O)c2c1c(-c1ccccc1)cc1[nH]c3ccc(O)cc3c21` the “MBP+ mature oligodendrocyte number” value was under -3.97. With `CNC(=O)c1ccc(N2C(=S)N(c3ccc(C#N)c(C(F)(F)F)c3)C(=O)C2(C)C)cc1F` [Enzalutamide (MDV3100)] the “MBP+ mature oligodendrocyte number” value was 16.6. `CNC(=O)c1ccc(N2C(=S)N(c3cnc(C#N)c(C(F)(F)F)c3)C(=O)C23CCC3)cc1F` was tested, and the “MBP+ mature oligodendrocyte number” value was 5.74. With `CC1(C)NC(=O)N(c2ccc([N+](=O)[O-])c(C(F)(F)F)c2)C1=O` [Nilutamide] the “MBP+ mature oligodendrocyte number” value was -0.755. For `N=C(N)SCCc1c[nH]cn1` [Imetit dihydrobromide], the “MBP+ mature oligodendrocyte number” value was -0.363. `Cc1ccc(NC(=O)c2ccc(CN3CCN(C)CC3)cc2)cc1Nc1nccc(-c2cccnc2)n1` [Imatinib (STI571)] was tested, and the “MBP+ mature oligodendrocyte number” value was -4.36. For `Cc1cc(-c2ncc(CC(=O)Nc3ccc(-c4cnccn4)cn3)cc2C)ccn1`, the “MBP+ mature oligodendrocyte number” value was 13.8. `O=C(Nc1cccnc1)c1cc(-c2ccnc(F)c2)ccc1OCc1ccccc1` was tested, and the “MBP+ mature oligodendrocyte number” value was -0.282. For `Cc1cc(-c2ccc(CC(=O)Nc3ccc(-c4cccnc4)cc3)cc2)ccn1`, the “MBP+ mature oligodendrocyte number” value was 23.2. For `Cc1ccc(NC(=O)c2ccc(CN3CCN(C)CC3)cc2)cc1Nc1nccc(-c2cccnc2)n1` [Imatinib Mesylate (STI571)], the “MBP+ mature oligodendrocyte number” value was -5.56. In the case of `COC[C@H](NC(=O)c1cnc(C)s1)C(=O)N[C@@H](COC)C(=O)N[C@@H](Cc1ccccc1)C(=O)[C@@]1(C)CO1` [Oprozomib (ONX 0912)], the “MBP+ mature oligodendrocyte number” value is reported as -5.76. In the case of `COc1cc2c(cc1O)[C@@H](Cc1ccc(O)c(Oc3ccc(C[C@@H]4c5cc(OC)c(OC)cc5CCN4C)cc3)c1)N(C)CC2` [Daurisoline], the “MBP+ mature oligodendrocyte number” value is reported as under -3.85. In the case of `Nc1nc2c(ncn2[C@@H]2O[C@H](CO)[C@@H](O)[C@@H]2O)c(=O)[nH]1` [Ara-G hydrate], the “MBP+ mature oligodendrocyte number” value is reported as -0.925. `Nc1ncnc2c1ncn2C1CCCC1` [9-cyclopentyladenine] was tested, and the “MBP+ mature oligodendrocyte number” value was -1.18. `COc1cc2c(cc1-c1c(C)noc1C)ncc1[nH]c(=O)n([C@H](C)c3ccccn3)c12` was tested, and the “MBP+ mature oligodendrocyte number” value was under -6.01. `Nc1nccc2c1ncn2[C@@H]1O[C@H](CO)[C@@H](O)[C@H]1O` [3-deazaadenosine] was tested, and the “MBP+ mature oligodendrocyte number” value was -1.07. With `O=C(CCCN1CCC(O)(c2ccc(Cl)cc2)CC1)c1ccc(F)cc1` [Haloperidol] the “MBP+ mature oligodendrocyte number” value was 2.36 ± 1.1. In the case of `OC(CN1CCC(Cc2ccc(F)cc2)CC1)c1ccc(Cl)cc1` (stereo unspecified) [Eliprodil], the “MBP+ mature oligodendrocyte number” value is reported as 13.4. For `O=C1[C@H](CC[C@H](O)c2ccc(F)cc2)[C@@H](c2ccc(O)cc2)N1c1ccc(F)cc1` [Ezetimibe], the “MBP+ mature oligodendrocyte number” value was 2.95. In the case of `CCN(CC)CCNC(=O)c1ccc(NS(C)(=O)=O)cc1` [Sematilide monohydrochloride monohydrate], the “MBP+ mature oligodendrocyte number” value is reported as -0.439. For `O=C(NCc1ccccc1)c1csc(Nc2ccncn2)n1` [Thiazovivin], the “MBP+ mature oligodendrocyte number” value was -3.47. For `CCCCNc1ncc(-c2ccc(CN3CCOCC3)cn2)c(NC2CCC(O)CC2)n1` (stereo unspecified), the “MBP+ mature oligodendrocyte number” value was -4.15. With `O=C1c2ccccc2C(=O)c2c(NCCc3ccc(O)cc3)ccc(NCCc3ccc(O)cc3)c21` the “MBP+ mature oligodendrocyte number” value was -4.41. For `Cc1ccc(C(=O)C(C)CN2CCCCC2)cc1` (stereo unspecified) [Tolperisone HCl], the “MBP+ mature oligodendrocyte number” value was 5.05. `Cc1ccc(C(=O)Cn2c3c(sc2=N)CCCC3)cc1` [Pifithrin-? (PFT?)] was tested, and the “MBP+ mature oligodendrocyte number” value was 17. In the case of `S=c1[nH]c(-c2ccccc2)cn1-c1ccccc1`, the “MBP+ mature oligodendrocyte number” value is reported as 2.54. In the case of `CN(C)c1ccc(/C=C2/C(=O)Nc3ccccc32)cc1`, the “MBP+ mature oligodendrocyte number” value is reported as 0.789. `O=c1cc(-c2ccccc2)oc2cc(O)cc(O)c12` [Chrysin] was tested, and the “MBP+ mature oligodendrocyte number” value was 4.59. With `CCN(CC)CCNC(=O)c1cc(Cl)c(N)cc1OC` [Metoclopramide hydrochloride] the “MBP+ mature oligodendrocyte number” value was 0.304. `COc1cc(N)c(Cl)cc1C(=O)OCCN1CCCCC1` was tested, and the “MBP+ mature oligodendrocyte number” value was -3.81. In the case of `CCOc1cc(N)c(Cl)cc1C(=O)NCC1CN(Cc2ccc(F)cc2)CCO1` (stereo unspecified) [Mosapride Citrate], the “MBP+ mature oligodendrocyte number” value is reported as 23. For `C[C@H]1O[C@@H](Oc2c(-c3cc(O)c(O)c(O)c3)oc3cc(O)cc(O)c3c2=O)[C@@H](O)[C@@H](O)[C@@H]1O` [Myricitrin], the “MBP+ mature oligodendrocyte number” value was 0.507. `Nc1ccc(-c2ccc3ccccc3n2)cc1` [BF-170 hydrochloride] was tested, and the “MBP+ mature oligodendrocyte number” value was 0.146. In the case of `O=C(/C=C/c1ccc(O)c(O)c1)c1ccc(O)cc1O` [Butein], the “MBP+ mature oligodendrocyte number” value is reported as -4.58. `CCCCOc1ccc(C(=O)CCN2CCCCC2)cc1` [Dyclonine HCl] was tested, and the “MBP+ mature oligodendrocyte number” value was -1.91. In the case of `CCCCOc1ccc(OCCCN2CCOCC2)cc1` [Pramoxine HCl], the “MBP+ mature oligodendrocyte number” value is reported as 14.3. `O=C(Cc1ccc(-c2ccc(OCCN3CCOCC3)cc2)cn1)NCc1ccccc1` was tested, and the “MBP+ mature oligodendrocyte number” value was -5.77. `CC[C@@H]1C(=O)N(C)c2cnc(Nc3ccc(C(=O)N[C@H]4CC[C@H](N5CCN(CC6CC6)CC5)CC4)cc3OC)nc2N1C(C)C` [Volasertib (BI 6727)] was tested, and the “MBP+ mature oligodendrocyte number” value was under -4.81. In the case of `Cc1c(OCC(F)(F)F)ccnc1C[S+]([O-])c1nc2ccccc2[nH]1` (stereo unspecified) [Lansoprazole], the “MBP+ mature oligodendrocyte number” value is reported as 7.5 ± 4.5. With `COCCCOc1ccnc(C[S+]([O-])c2nc3ccccc3[nH]2)c1C` (stereo unspecified) [Rabeprazole sodium] the “MBP+ mature oligodendrocyte number” value was 1.61. `Cc1c(OCC(F)(F)F)ccnc1C[S@@+]([O-])c1nc2ccccc2[nH]1` [Dexlansoprazole] was tested, and the “MBP+ mature oligodendrocyte number” value was 17.2. In the case of `O=C(NCCCNc1nc(Nc2cccc(NC(=O)N3CCCC3)c2)ncc1I)c1cccs1`, the “MBP+ mature oligodendrocyte number” value is reported as -6.61. In the case of `NCCCCC(=O)O` [5-Aminovaleric acid hydrochloride], the “MBP+ mature oligodendrocyte number” value is reported as -1.14. For `O=C(C=Cc1ccccc1)NC(NC(=S)Nc1ccc(Cl)cc1)C(Cl)(Cl)Cl` (stereo unspecified), the “MBP+ mature oligodendrocyte number” value was -0.386. With `O=C(/C=C/c1ccccc1)NC(NC(=S)Nc1cccc2cccnc12)C(Cl)(Cl)Cl` (stereo unspecified) [Salubrinal] the “MBP+ mature oligodendrocyte number” value was 19. With `O=C(Nc1cccc2cccnc12)c1ccc(N2C(=O)[C@@H]3[C@H](C2=O)[C@@H]2C=C[C@H]3C2)cc1` [IWR-1-endo] the “MBP+ mature oligodendrocyte number” value was -3.56. For `N=C(N)Nc1ccc(C(=O)Oc2ccc3cc(C(=N)N)ccc3c2)cc1` [Nafamostat Mesylate], the “MBP+ mature oligodendrocyte number” value was -3.03. With `NC1CONC1=O` (racemic) [DL-Cycloserine] the “MBP+ mature oligodendrocyte number” value was 0.353. With `Cn1ccc2cc3c(cc21)CCN3C(=O)Nc1cccnc1` the “MBP+ mature oligodendrocyte number” value was 0.574. With `O=C(Nc1cccnc1)N1CCC(Cc2cccc(Oc3ccc(C(F)(F)F)cn3)c2)CC1` the “MBP+ mature oligodendrocyte number” value was 19.5. With `O=C(Nc1ccccc1Br)N[C@@H]1CCN(c2ccc(C(F)(F)F)cn2)C1` the “MBP+ mature oligodendrocyte number” value was 1.22. In the case of `O=C(Nc1cccnc1)N1CCC(Cc2cccc(Oc3ccc(C(F)(F)F)cn3)c2)CC1` [PF 3845 hydrate], the “MBP+ mature oligodendrocyte number” value is reported as 10.1. With `Nc1nccc(Oc2ccc(NC(=O)c3c[nH]cc(-c4ccc(F)cc4)c3=O)cc2F)c1Cl` the “MBP+ mature oligodendrocyte number” value was 7.17. In the case of `C[C@@H](O[C@H]1OCCN(Cc2nn(P(=O)(O)O)c(=O)[nH]2)[C@H]1c1ccc(F)cc1)c1cc(C(F)(F)F)cc(C(F)(F)F)c1` [Fosaprepitant dimeglumine salt], the “MBP+ mature oligodendrocyte number” value is reported as -2.44. `CN1CC(=O)N=C1NC(=O)Nc1cccc(Cl)c1` [Fenobam] was tested, and the “MBP+ mature oligodendrocyte number” value was -0.794. For `Nc1nc2c(c(=O)[nH]1)C[C@@H](CCc1ccc(C(=O)N[C@@H](CCC(=O)O)C(=O)O)cc1)CN2` [Lometrexol hydrate], the “MBP+ mature oligodendrocyte number” value was 0.225. For `CCn1cc(-c2ccnc3[nH]c(-c4cccc(CN(C)C)c4)cc23)c(-c2ccc(NC(=O)N(C)C)cc2)n1`, the “MBP+ mature oligodendrocyte number” value was -5.93. For `CN(C)C(=O)c1ccc(S(=O)(=O)c2ccc(NC(=O)[C@@](C)(O)C(F)(F)F)c(Cl)c2)cc1`, the “MBP+ mature oligodendrocyte number” value was 19.5. With `C[C@H](Oc1cc(-c2cnn(C3CCNCC3)c2)cnc1N)c1c(Cl)ccc(F)c1Cl` [(S)-crizotinib] the “MBP+ mature oligodendrocyte number” value was -4.58. With `Cc1ccc(Nc2c(F)cccc2Cl)c(CC(=O)O)c1` [Lumiracoxib] the “MBP+ mature oligodendrocyte number” value was 0.263. With `CN1CCC(=C2c3ccccc3CCc3sccc32)CC1` [Pizotifen Malate] the “MBP+ mature oligodendrocyte number” value was -6.09. `Clc1ccccc1CN1CCc2sccc2C1` [Ticlopidine HCl] was tested, and the “MBP+ mature oligodendrocyte number” value was 18.4. For `COC(=O)[C@H](c1ccccc1Cl)N1CCc2sccc2C1` [Clopidogrel], the “MBP+ mature oligodendrocyte number” value was 1.42. With `COC(=O)C1=C(C)NC(C)=C(C(=O)OC)C1c1cccc(NC(=O)NCCCN2CCC(c3cccc(OC)c3)CC2)c1` the “MBP+ mature oligodendrocyte number” value was under -3.85. In the case of `CCc1nc(N)nc(N)c1-c1ccc(Cl)cc1` [Pyrimethamine], the “MBP+ mature oligodendrocyte number” value is reported as 49. For `C[n+]1cccc(C(N)=O)c1` [1-Methylnicotinamide chloride], the “MBP+ mature oligodendrocyte number” value was -0.176. With `N#CC[C@H](C1CCCC1)n1cc(-c2ncnc3[nH]ccc23)cn1` the “MBP+ mature oligodendrocyte number” value was 2.47. `c1ccc(-c2[nH]ncc2-c2ccnc3ccccc23)nc1` was tested, and the “MBP+ mature oligodendrocyte number” value was -2.12. With `CCN(CC)CC#CCOC(=O)C(O)(c1ccccc1)C1CCCCC1` (stereo unspecified) [Oxybutynin chloride] the “MBP+ mature oligodendrocyte number” value was 29.7. In the case of `CCN(CC)CC#CCOC(=O)C(O)(c1ccccc1)C1CCCCC1` (stereo unspecified) [Oxybutynin Chloride], the “MBP+ mature oligodendrocyte number” value is reported as 13.5. `CCN(CC)CCOC(=O)C(c1ccccc1)c1ccccc1` [Adiphenine HCl] was tested, and the “MBP+ mature oligodendrocyte number” value was 0.0731. With `CCCC(C(=O)OCCN(CC)CC)(c1ccccc1)c1ccccc1` [SKF-525A hydrochloride] the “MBP+ mature oligodendrocyte number” value was -3.42. `Cc1cc2nc(NCCCO)n(CC(=O)c3cc(C(C)(C)C)c(O)c(C(C)(C)C)c3)c2cc1C` was tested, and the “MBP+ mature oligodendrocyte number” value was -4. In the case of `CC[C@H](NC(=O)[C@H](C)NC)C(=O)N1C[C@@H](O)C[C@H]1Cc1c(-c2[nH]c3cc(F)ccc3c2C[C@@H]2C[C@H](O)CN2C(=O)[C@H](CC)NC(=O)[C@H](C)NC)[nH]c2cc(F)ccc12` [Birinapant], the “MBP+ mature oligodendrocyte number” value is reported as -5.76.
